# Screens deposited in PubChem by National Center for Advancing Translational Sciences (NCATS).
# An excerpt weighted towards active compounds, which were near 0.88% of everything screened.
# Six1-Eya2 inh: qHTS Assay for Inhibitors of the Six1/Eya2 Interaction; activity change, % (test concentration not listed); 360,000 tested, 0.56% active; AlphaScreen GST-Six1/His-Eya2 binding, biochemical; hits give low values; in the data active = activity change below about -65%; inconclusive = mostly about -30% to -63%; note: % is set by controls: 0 for no effect and ±100 for the full control effect
# Target sequence (O00167 whole entry, looked up): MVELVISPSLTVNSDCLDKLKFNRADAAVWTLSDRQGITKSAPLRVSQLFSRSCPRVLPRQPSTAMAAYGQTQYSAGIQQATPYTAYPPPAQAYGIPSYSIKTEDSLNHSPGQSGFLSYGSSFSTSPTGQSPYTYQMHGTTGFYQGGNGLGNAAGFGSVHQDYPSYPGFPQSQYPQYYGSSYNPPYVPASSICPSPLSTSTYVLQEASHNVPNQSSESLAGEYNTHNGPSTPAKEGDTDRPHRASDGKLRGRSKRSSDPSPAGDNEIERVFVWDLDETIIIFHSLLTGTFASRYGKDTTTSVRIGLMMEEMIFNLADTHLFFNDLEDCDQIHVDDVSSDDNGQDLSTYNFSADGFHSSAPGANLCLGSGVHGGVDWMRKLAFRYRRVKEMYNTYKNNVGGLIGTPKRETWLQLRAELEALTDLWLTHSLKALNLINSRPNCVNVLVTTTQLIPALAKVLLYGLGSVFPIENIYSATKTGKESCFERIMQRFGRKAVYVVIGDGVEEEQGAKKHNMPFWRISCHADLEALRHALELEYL
# Target sequence (Q15475 whole entry, looked up): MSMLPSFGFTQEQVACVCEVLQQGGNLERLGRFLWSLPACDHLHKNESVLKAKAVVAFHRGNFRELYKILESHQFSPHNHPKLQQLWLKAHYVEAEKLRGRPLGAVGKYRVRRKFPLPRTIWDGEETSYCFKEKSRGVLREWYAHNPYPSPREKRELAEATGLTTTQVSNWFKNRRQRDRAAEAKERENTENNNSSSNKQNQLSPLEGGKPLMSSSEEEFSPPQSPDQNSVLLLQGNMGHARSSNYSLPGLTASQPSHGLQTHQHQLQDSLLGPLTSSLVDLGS
#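 AlphaScreen with GST-Six1 and His-Eya2 (5X mix: 250 nM and 500 nM), glutathione donor and nickel acceptor beads; buffer 50 mM Tris pH 8.0, 300 mM NaCl, 1 mM TCEP; 1 h at 37 C in the dark.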
# Glioma ERSR ind: qHTS for Inducers of the Endoplasmic Reticulum Stress Response (ERSR) in Human Glioma: qHTS; U87-MG GRP78 promoter luciferase reporter, 16 h; Potency, µM, inactives show top-dose activation, most hits filed as activators; 420,000 tested, 0.02% active; note: potency is the fitted concentration of half-maximal effect; series mostly up to about 76 µM; % of control where 0% means no effect; nearly all actives have a fitted effect of over 35% in size
#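 Stably transfected U87-MG human glioma cells carrying a GRP78-based luminescent sensor were seeded at 1000 cells/well, pin-dosed with compounds and incubated 16 h. Luciferase reagent was then added, and end-point luminescence was read after 10 min at room temperature.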
# pAkt inh: HTS Assay for Inhibitors of Akt Phophorylation: Primary Screen; Neuro2A IGF-stimulated pAkt S473 HTRF, 20 min; hits give low values; activity change, % for hits at 50 µM; 360,000 tested, 0.32% active; AID 651550, 2012; in the data active = activity change below about -80%; inconclusive = mostly about -51% to -80%; note: % is set by controls: 0 for no effect and ±100 for the full control effect
#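 Single-point screen (50 µM final compound) in Neuro2A cells stimulated 20 min with 6 nM IGF at 37 deg C. After lysis, Ser473-phosphorylated Akt read by HTRF (ex 330 nm, em 615/665 nm) as the 665/615 ratio.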
# CtBP-E1A inh: qHTS Assay for Inhibitors of the CtBP/E1A Interaction; activity change, % (no concentration beside the values); AID 651724, 2012; AlphaScreen GST-E1A/His-CtBP binding, 1536-well; hits give low values; 340,000 tested, 0.49% active; in the data active = activity change below about -65%; inconclusive = mostly about -30% to -63%; note: % is set by controls: 0 for no effect and ±100 for the full control effect
#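 Steps: dispense buffer (Tris pH 8.0, NaCl 300 mM, TCEP 1 mM, BSA, Tween 20); add 5X protein mix (GST-E1A, His-CtBP, 125 nM each); pin 23 nL compound; 2 h at 37 °C, dark; add 5X beads (50 ug/mL); 1 h; read.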
# RGS4 inh: Inhibitors of Regulator of G Protein Signaling (RGS) 4: qHTS; Potency, µM (series often up to 114 µM), for the others: at the top dose activity change, negative = inhibition, usual class: inhibitors; Regulator of G-protein signaling 4 (Homo sapiens), P49798; 390,000 tested, 0.039% active; Transcreener GDP fluorescence polarization, RGS4-accelerated GTP hydrolysis; note: potency is the fitted concentration of half-maximal effect; % is set by controls: 0 for no effect and ±100 for the full control effect; nearly all actives have a fitted effect of over 75% in size
#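 MLSMR compounds (23 nl, pin-transferred) preincubated 10 min at room temperature with a 500nM (2x) first reagent, then RGS4 at 900nM (2x) plus Transcreener GDP mix added; fluorescence polarization (620/688 nm) read before and after 90 min at 30 °C.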
# * = called active by the depositor; i = inactive; ? = inconclusive; / = no result given; [ ] = dose if it differs, or a comment. Unless noted, calls come from the whole dose curve; as a rule, active = well fitted curve in the direction sought with a large enough effect; inconclusive = small, poorly fitted or top-dose-only effect, or another doubt; inactive = no such curve, though single readings can be large; an effect the other way counts as inactive or inconclusive.
SMILES,Six1-Eya2 inh,Glioma ERSR ind,pAkt inh,CtBP-E1A inh,RGS4 inh
COc1ccc(OC)c(C2C=C(C34CC5CC(CC(C5)C3)C4)NC(=S)N2)c1 (stereo not given),?,-2%,i,?,?
Oc1ccc(C=NNC(=S)Nc2ccc(F)cc2)c(O)c1,-80*,5%,i,-93*,-31%
Nc1c2c(=O)[nH]c(O)cc2nn1-c1ccccc1,7,-4%,i,-66*,-13%
CC(/C=C/C=C(\C)C(=O)O[C@@H]1O[C@H](CO[C@@H]2O[C@H](CO)[C@@H](O)[C@H](O)[C@H]2O)[C@@H](O)[C@H](O)[C@H]1O)=C\C=C\C=C(C)\C=C\C=C(/C)C(=O)O[C@@H]1O[C@H](CO[C@@H]2O[C@H](CO)[C@@H](O)[C@H](O)[C@H]2O)[C@@H](O)[C@H](O)[C@H]1O,/,-4%,/,/,/
S=C(NCc1ccccn1)NN=Cc1ccccn1,-91*,-1%,i,-4,?
COc1nn(CC(=O)N2N=C(C)CC2(O)C(F)F)cc1[N+](=O)[O-] (stereo not given),-1,-4%,-90%*,6,-5%
CCCCNc1c(-c2ccccn2)nc2nc(C)cc(C)n12,-88*,/,i,?,/
Cc1cc(/C=N/NC(N)=S)c(O)c(/C=N/NC(N)=S)c1,-87*,-3%,i,-92*,-40%
CCc1nc2cc(C(=O)N[C@H]3CCCCNC3=O)cc(NC(=O)c3ccccc3OC)c2n1C,/,-2%,/,/,/
CCN(C(=O)COC(=O)/C=C/c1c(C)nn(-c2ccccc2)c1C)C1CCS(=O)(=O)C1 (stereo not given),-7,-3%,i,-71*,32%
CCOc1cc(CNc2ccc3c(c2)OCCO3)cc(Br)c1OCC,-67*,-12%,i,?,-11%
CC(C)Sc1nc(NCc2ccco2)c2c3c(sc2n1)COC(C)(C)C3,-4,-2%,-118%*,-4,-44%
O=C(Oc1cccc2cccnc12)c1ccc(N2C(=O)C3C4CCC(C4)C3C2=O)cc1 (stereo not given),-89*,0%,i,?,14%
O=c1oc2ccccc2n1Cc1ccccc1F,1,2%,i,-3,29%
COC(=O)c1sccc1S(=O)(=O)N1CCC(n2c(CC3CCCC3)nc3cccnc32)CC1,/,-4%,/,/,/
C/C(=N\NC(=O)COc1ccccc1-c1ccccc1)c1ccccn1,-65*,-7%,i,-25,11%
CC(=NNC(=S)N1CCC1)c1ccccn1,-91*,-3%,i,-95*,-40%
CC(C)OCC(O)CN1CCNCC1 (stereo not given),3,-1%,-115%*,-5,-2%
O=C1c2ccccc2-c2onc3c(N4CCN(CCO)CC4)cc(N4CCN(C(=O)c5ccco5)CC4)c1c23,?,-19%,i,-75*,?
CC[C@H](C)[C@H](NC(=O)[C@H](CO)NC(=O)[C@H](CC(N)=O)NC(=O)[C@H](CC(C)C)NC(=O)[C@H](Cc1ccc(O)cc1)NC(=O)[C@H](CCCCN)NC(=O)[C@H](CCCCN)NC(=O)[C@@H](NC(=O)[C@H](C)NC(=O)[C@H](CCSC)NC(=O)[C@H](CCC(N)=O)NC(=O)[C@H](CCCCN)NC(=O)[C@H](CCCNC(=N)N)NC(=O)[C@H](CC(C)C)NC(=O)[C@H](CCCNC(=N)N)NC(=O)[C@@H](NC(=O)[C@H](Cc1ccc(O)cc1)NC(=O)[C@H](CC(N)=O)NC(=O)[C@H](CC(=O)O)NC(=O)[C@@H](NC(=O)[C@H](Cc1ccccc1)NC(=O)[C@@H](NC(=O)[C@H](C)NC(=O)[C@H](CC(=O)O)NC(=O)[C@H](CO)NC(=O)[C@@H](N)Cc1c[nH]cn1)C(C)C)[C@@H](C)O)[C@@H](C)O)C(C)C)C(=O)N[C@@H](CC(C)C)C(=O)N[C@@H](CC(N)=O)C(=O)O,/,-4%,/,/,/
Cc1cc(C)n(-c2ccc(C(=O)NCC3Cc4cc(-c5cnccn5)ccc4O3)cc2)n1 (stereo not given),/,-2%,/,/,/
Cc1ccccc1CNC(=O)Nc1cccs1,-4,4%,i,-3,-31%
O=C(Nc1ccc(Cl)cc1Cl)[C@@H]1CC=C[C@@H]2CCN(C3CC3)C(=O)[C@@H]21,/,-3%,/,/,/
CCc1ccccc1NS(=O)(=O)c1cc2c(cc1C)n(C)c(=O)c(=O)n2C,-11,-6%,i,-4,-11%
N#CC1=C(N)Oc2c(ccc3cccnc23)C1c1ccccc1 (stereo not given),7,-3%,i,?,15%
N#Cc1c(-c2cccc(F)c2)cc(-c2ccccc2)nc1Br,13,-7%,-94%*,17,-2%
O=S(=O)(c1ccc(Cl)cc1)N1CCN(c2nc(-c3ccccc3)nc3ccccc23)CC1,/,-4%,/,/,12%
NC(=S)N/N=C/c1ccc(/C=N/NC(N)=S)cc1,3,-5%,i,/,-33%
O=S(=O)(Nc1cccc2cccnc12)c1cccs1,/,-11%,/,/,-3%
Nc1ccc(/C=C/c2ccnc3ccccc23)c(N)c1,/,-1%,/,/,/
